Experimental data published in PubChem BioAssay AID2315 (National Center for Advancing Translational Sciences (NCATS), 2010).
In all, about 290,000 compounds went through this assay and about 27,000 (9.3%) were called active. The entries come from a sample that favours actives as a whole. A number with no mark means an inactive call. Rule as the data show it: active = inhibition mostly above about 28% (no sharp cut-off); inactive = mostly below about 43%.

Assay: A qHTS for Small Molecule Inhibitors of Shiga Toxin; also: 0% is about no effect
Details: Vero cells, Shiga toxin protein synthesis inhibition reporter; at 38.7 µM, active compounds read high

Point of comparison: `NC(=O)CC(NC(=O)Cc1ccc(Br)cc1)c1ccc(NC2CC3CCC2C3)c([N+](=O)[O-])c1` (stereo not given), inhibition 60%. Against it:
- Cc1ccc(S(=O)(=O)N2CCC(C)CC2)cc1C(=O)NCc1ccccn1 — lower, 5.07%
- COc1ccccc1OCc1ccc(C(=O)NC(C)c2ccccc2)o1 (stereo not given) — lower, -4.29%
- CCc1cc(-c2nnc(SCC(=O)NC3CC3)n2C)cs1 — lower, 14.1%
- Cc1ccc(C(=O)N2CCCCCC2)cc1Br — lower, 20.5%
- Cc1ccc(C(=O)NC(C)c2ccccc2)cc1Br (stereo not given) — lower, 38.4%
- CCCc1nnc(SCC(=O)Nc2ccc(C(=O)OCC)cc2)o1 — lower, 32.8%
- COCCNC(=O)c1ccc2c(c1)ncn2-c1ccc(C)c(Cl)c1 — lower, 19.9%
- COCCNC(=O)c1ccc(S(=O)(=O)c2ccc(Cl)cc2)c(NC(C)=O)c1 — lower, -11.4%
- Cc1ccc(S(=O)(=O)N2CCCC(C(=O)N3CCN(C)CC3)C2)cc1 (stereo not given) — lower, -6.59%
- NS(=O)(=O)c1cccc(NC(=O)CC23CC4CC(CC(Br)(C4)C2)C3)c1 — lower, -9.01%
- CCOc1ccc(C(=O)Nc2ccc(S(=O)(=O)NCC3CCCO3)cc2)cc1OCC (stereo not given) — lower, 12.5%
- O=C(Cc1csc(Nc2nc(=S)[nH]c3ccccc23)n1)NCCCN1CCN(c2cccc(Cl)c2)CC1 — lower, 15.7%
- O=C(NC1CCCC1)C(c1ccc(Cl)cc1)N(C(=O)c1csnn1)C1CC1 (stereo not given) — lower, 2.36%
- O=C(NCc1ccccc1)C(c1cccnc1)N(C(=O)c1csnn1)c1ccc(F)cc1 (stereo not given) — lower, 1.7%
- CC1CCN(C(=O)Cn2nnnc2CN2CCOCC2)CC1 — lower, 15.5%
- CS(=O)(=O)n1nc(-c2ccccc2)nc1NCc1ccco1 — lower, 7.12%
- CCS(=O)(=O)n1nc(-c2ccc(OC)cc2)nc1SC — higher, 63.1%
- CCCC(C(=O)NC1CCCC1)N(C(=O)Cn1nnc(-c2ccc(C)o2)n1)c1cccc(O)c1 (stereo not given) — lower, -4.05%
- C[C@@H]1O[C@@H](OC[C@H]2O[C@@H](Oc3cc(O)c4c(c3)O[C@H](c3ccc(O)c(O)c3)CC4=O)[C@H](O)[C@@H](O)[C@@H]2O)[C@H](O)[C@H](O)[C@H]1O — lower, -8.25%
- Cc1cc(NC(=O)c2cc(-c3cccs3)on2)nn1Cc1ccc(Cl)cc1 — lower, 9.37%
- Cc1ccc(Cn2ccc(NC(=O)C3C4CCC(C4)C3C(=O)O)n2)cc1 (stereo not given) — lower, -3.4%
- OC(c1ccc(Cl)cc1)C(CN1CCOCC1)c1ccccc1 (stereo not given) — lower, 2.21%
- CC(=O)c1ccc(S(=O)(=O)NCc2nnnn2-c2ccccc2)cc1 — lower, -2.55%
- O=C(CSc1nnc(-c2ccncc2)o1)NCc1ccc(Cl)cc1 — lower, -9.29%
- c1ccc(-c2nnc(SCc3nc4ccccc4[nH]3)o2)cc1 — lower, 36.1%
- CCOc1ccc(S(=O)(=O)N2CCC(c3ccccc3)CC2)cc1C(=O)O — lower, -1.98%
- COc1cccc(-c2nc(CS(=O)(=O)CC(=O)NCCc3ccc(OC)c(OC)c3)c(C)o2)c1 — lower, -8.6%
- Cc1nc2ccccc2c(=O)n1NC(=O)c1ccc(Cl)c([N+](=O)[O-])c1 — lower, -9.41%
- O=C(O)c1cccc(N2C(=O)Nc3ccccc3N2O)c1 — lower, 11.8%
- COC(=O)CC1=NN(c2ccccc2)C(=O)C1 — lower, 17.6%
- CC(C)c1nc(CNC(=O)CC2C(=O)NCCN2Cc2cccc(F)c2F)cs1 (stereo not given) — lower, -5.01%
- CN(CCNC(=O)c1cc2c(-c3ccccc3F)nn(C)c2s1)C1CCCCC1 — lower, -4.2%
- COc1ccc(OC)c(S(=O)(=O)N(C)CC(=O)N2CCN(c3ccccc3)CC2)c1 — lower, -6.69%
- O=C(CCNS(=O)(=O)c1cccs1)N1CCN(c2ccc(F)cc2)CC1 — lower, -7.67%
- CCOc1ccc(S(=O)(=O)NCc2ccc3c(c2)OCO3)cc1C — lower, -11.3%
- COc1ccc(N2C(=O)C3C(C2=O)C(C(=O)c2ccccc2)N2CCCC32)cc1 (stereo not given) — lower, 19.2%
- CC(=O)Nc1ccc(S(=O)(=O)NNC(=O)CCc2ccccc2)cc1 — lower, -3.14%
- COc1ccc(CCNC(=O)c2cc(-c3ccc4c(c3)OCO4)on2)cc1OC — lower, -10.3%
- COc1ccc(-c2onc(C)c2-c2ccc3c(c2)OCCO3)c(O)c1 — lower, -15%
- Cc1c(C)n(Cc2ccc(Cl)cc2)c2ccc(C(=O)NCCCN3CCOCC3)cc12 — lower, -12.7%
- COc1ccc(N/N=C2/CCCCC2=O)cc1 — lower, 34.6%
- COC(=O)c1ccc(S(=O)(=O)N2CCc3ccccc3C2)cc1 — lower, -1.69%
- COc1ccc(N(C)S(=O)(=O)c2ccc3c(c2)CC(C)N3C(=O)C2CC2)c(OC)c1 (stereo not given) — lower, 14.9%
- Cc1ccc(NC(=O)OCCNC(=O)c2ccncc2)cc1 — lower, 47.9%
- O=C(Nc1ccc(Cl)cc1)OCc1cc(-c2ccccc2)on1 — lower, 49.1%
- CC(C)(COC(=O)Nc1ccccc1)COC(=O)Nc1ccccc1 — lower, 35.2%
- CCOC(=O)Nc1ccc(S(=O)(=O)N(C)C(C)C)cc1 — lower, -22.3%
- CN1CCc2ccccc2C1Cc1ccccc1NC(=O)c1sc2ccccc2c1Cl (stereo not given) — lower, -2.62%

In the case of `C=CCNC(=O)c1ccc(C)c(Br)c1`, the inhibition was 19.7% (active).
In the case of `COCCNC(=O)c1snc2ccc(Cl)cc12`, the inhibition was 51.4% (active).
For `CCS(=O)(=O)n1nc(-c2ccccc2)nc1SCc1ccccc1`, the inhibition was 115% (active).
For `Cc1ccc(Cn2ccc(NC(=O)c3cc(C(C)C)on3)n2)cc1`, the inhibition was 84.3% (active).
With `Clc1ccc(-c2nnc(SCc3nc4ccccc4s3)o2)cc1` the inhibition was 61.6% (active).
With `NC1=NN(c2cccc(C(=O)O)c2)C(=O)C1` the inhibition was 143% (active).
With `CN(CC(=O)N1CCN(c2ccccc2)CC1)S(=O)(=O)c1cccs1` the inhibition was 63.8% (active).
For `COc1cc(-c2c(-c3ccc4c(c3)OCO4)noc2C)ccc1F`, the inhibition was 48.8% (active).
With `Cc1ccc(N/N=C2\COC(C)(C)CC2=O)cc1` the inhibition was 101% (active).
With `Cc1ccc(NC(=O)OCc2cncs2)cc1` the inhibition was 70.8% (active).
In the case of `CCOC(=O)Nc1ccc(NC(=O)OCC)cc1`, the inhibition was 52.3% (active).
